Experimental findings from PubChem BioAssay (EPA / NIEHS) are described below.

Each structure is given as a SMILES string. Calls of active or inactive are those of the source. How the source made its calls: active means hit-call score of the fitted dose curve at least 0.9, where 1 is the maximum; inactive means score below 0.9.

This assay is described as follows: ATG_M_61_CIS: Attagene CIS-FACTORIAL HepG2 Assay for M61 Transcription Factor (Internal Marker) (AID 2282937). As to conditions: HepG2 Attagene CIS-FACTORIAL M61 internal marker reporter; actives raise or lower the signal. On the procedure:
ATG_CIS is a cell-based, multiplexed-readout assay that uses HepG2, a human liver cell line, with measurements taken at 24 hours after chemical dosing in a 24-well plate.ATG_M_61_CIS is one of 52 assay component(s) measured or calculated from the ATG_CIS assay. It is designed to make measurements of mRNA induction, a form of inducible reporter, as detected with fluorescence intensity signals by Reverse transcription polymerase chain reaction (RT-PCR) and Capillary electrophoresis technology.Data from the assay component ATG_M_61_CIS was analyzed into 1 assay endpoint. This assay endpoint, ATG_M_61_CIS, was analyzed with bidirectional fitting relative to DMSO as the negative control and baseline of activity. Using a type of inducible reporter, measures of mRNA for gain or loss-of-signal activity can be used to understand the background control at the transcription factor-level as they relate to the gene . Furthermore, this assay endpoint can be referred to as a secondary readout, because this assay has produced multiple assay endpoints where this one serves a background control function. To generalize the intended target to other relatable targets, this assay endpoint is annotated to the background measurement intended target family, where the subfamily is internal marker.
Human liver HepG2 cells are transiently transfected with multiple reporter transcription units (MRTUs) in 6-well plates using FuGene 6 reagent (Roche; 3 ml FuGene/1 mg DNA). The MRTU constructs are regulated by a cis-regulating element (promoter). […] A major difference between the CIS and TRANS system is that in CIS activities of endogenous TFs are measured, whereas the TRANS assay evaluates changes in activities of exogenous, chimeric NR-Gal4 proteins. […] At the end of 24 hour incubation, total RNA was isolated using TriZol reagent (Invitrogen). The isolated RNA is then reverse-transcribed using oligo(dT) primer and Mo-MLV reverse transcriptase (Invitrogen) with DNAse I (Ambion) treatment for 30 min. The one-tenth of the produced cDNA was amplified by PCR using Taq DNA polymerase (Invitrogen) and two reporter sequence-specific primers. The PCR products were fluorescently labeled by primer extension with 6-arboxyfluorescein (6-FAM) 5'-labeled reporter sequence-specific primer (2 min at 95 C, 20 s at 68 C and 10 min at 72 C) and these products were digested with 5U of HpaI (New England Biolabs) for 2h at 37 C. The fragments were purified using Qiaquick PCR columns (Qiagen), analyzed on an ABI 3130xL genetic analyzer (Applied Biosystems) with peak positions identified by using a set of X-rhodamine (ROX)-labeled MapMarker1000 molecular weight standards (BioVentures). The raw capillary electrophoresis data was processed using Attagraph software (Attagene).
Take `O=S(=O)(O)O`: the outcome was inactive.
`COC(=O)c1ccccc1S(=O)(=O)NC(=O)Nc1nc(C)cc(C)n1`: the compound was called inactive.
As for `CCC(Br)(CC)C(=O)NC(N)=O`, the compound was called inactive.
Regarding `Cc1ccc(N(SC(F)(Cl)Cl)S(=O)(=O)N(C)C)cc1`, the outcome was inactive.
As for `O=C(O)COc1ccccc1`, the result was inactive.
The value for `C[N+](C)(C)CC(=O)[O-]` was “inactive”; that for `CC(C)[C@@H](C(=O)O[C@@H](C#N)c1cccc(Oc2ccccc2)c1)c1ccc(Cl)cc1` was “inactive”; that for `O=[N+]([O-])O.O=[N+]([O-])O.[Cd]` was “inactive”.
The same measure for `O=C(O)c1cc[c]([Hg][Cl])cc1`: “inactive”.
In the case of `CC1(C)C(=O)NC(=O)NC1=O`, the outcome was inactive.
On to `O=S(=O)(O)OOS(=O)(=O)O`, for which the compound was called inactive.
Turning to `CCCCOP(=O)(O)OCCCC`, the outcome was inactive.
On to `N#Cc1cc(I)c(O)c(I)c1`, for which the compound was classed as inactive.
Regarding `COc1cc(OC)c(OC)cc1C=O`, the call was inactive.
As for `C=CC(=O)OCCO`, the result was inactive.
In the case of `ClCCCCCCCl`, the compound was classed as inactive.
As to `CN(C)N`, the compound was called inactive.
As to `C=CCN(CC=C)C(=O)C(Cl)Cl`, the result was inactive.
For the compound `O=[N+]([O-])c1ccc(Cl)cc1`, the call was inactive.
For `CC(O)CN(CC(C)O)CC(C)O` (stereo not given), the result was inactive.
The value for `CCC[N+](=O)[O-]` was “inactive”; that for `N#CC(c1ccccc1)c1ccccc1` was “inactive”; that for `CC(Cc1ccc(C(C)(C)C)cc1)CN1C[C@@H](C)O[C@@H](C)C1` (stereo not given in full) was “inactive”.
For the compound `COc1ccc(CO)cc1`, the result was inactive.
With `C=CCc1ccc(OC(=O)Cc2ccccc2)c(OC)c1`, the outcome was inactive.
As for `O=[N+]([O-])C=Cc1ccccc1`, the compound was classed as inactive.
Regarding `CCCC=NO`, the compound was called inactive.
Turning to `Oc1ccc(Cl)cc1`, the outcome was inactive.
In the case of `N#CCCCCC#N`, the compound was called inactive.
For `COC(C)(C)CCC[C@H](C)C/C=C/C(C)=C/C(=O)OC(C)C`, the compound was classed as inactive.
The value for `C[N+](=O)[O-]` was “inactive”; that for `Nc1c(Cl)c(Cl)c(Cl)c(Cl)c1Cl` was “inactive”.
`O=C(NC(=O)c1c(F)cccc1F)Nc1ccc(Oc2ccc(C(F)(F)F)cc2Cl)cc1F`: the compound was called inactive.
The value for `O=C(O)C(Br)Br` was “inactive”; that for `CC(C)COP(=O)(OCC(C)C)OCC(C)C` was “inactive”; that for `CC=Cc1ccc2c(c1)OCO2` was “inactive”.
In the case of `CCOC(=O)NC(=S)Nc1ccccc1NC(=S)NC(=O)OCC`, the result was inactive.
As for `SCc1ccco1`, the outcome was inactive.
With `CN(C)C(=O)C(c1ccccc1)c1ccccc1`, the compound was called inactive.
On to `O=[N+]([O-])c1cc([N+](=O)[O-])c2ccccc2c1`, for which the compound was classed as inactive.
